From PubChem BioAssay
ALDH1A1 inh: ALDH1A1 (human) enzyme inhibition | Potency, µM (series often up to 75.3 µM), usual class: inhibitors | Purified ALDH1A1, NADH fluorescence, propionaldehyde substrate | 220,000 compounds, 7.3% hits | P00352
Target sequence (P00352 whole entry, looked up): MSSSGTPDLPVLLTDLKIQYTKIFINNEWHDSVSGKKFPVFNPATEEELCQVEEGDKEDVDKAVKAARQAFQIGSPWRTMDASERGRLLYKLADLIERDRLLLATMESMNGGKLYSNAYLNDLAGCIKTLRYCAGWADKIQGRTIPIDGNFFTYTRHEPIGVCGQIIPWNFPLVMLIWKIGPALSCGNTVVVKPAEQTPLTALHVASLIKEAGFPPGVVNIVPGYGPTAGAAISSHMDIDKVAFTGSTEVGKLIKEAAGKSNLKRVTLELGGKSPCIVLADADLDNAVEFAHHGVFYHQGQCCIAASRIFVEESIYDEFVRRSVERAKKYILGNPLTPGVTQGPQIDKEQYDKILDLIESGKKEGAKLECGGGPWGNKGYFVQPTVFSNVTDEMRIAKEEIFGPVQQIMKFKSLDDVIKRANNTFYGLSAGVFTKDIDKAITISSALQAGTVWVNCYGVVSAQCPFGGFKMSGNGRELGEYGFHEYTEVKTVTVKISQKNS
HPGD inh: HPGD (human) dehydrogenase inhibition; Potency, µM, hits mostly inhibitors; P15428; 150,000 compounds, 4.3% hits; purified HPGD, NADH fluorescence kinetic, PGE2 substrate
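NADH formation kinetics: reaction with 30 uM PGE2 and 1 mM NAD+ (final), 20 nM enzyme, Tris-HCl pH 8 with Tween 20, after 15 min compound preincubation at room temperature. Fluorescence change, last versus first of five reads.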
PNC inhibitor: perinucleolar compartment assembly inhibition. 140,000 compounds, 3.1% hits. PC3M PTB-GFP, PNC prevalence imaging, 16 h; active compounds read low. activity change (PNC), negative = inhibition, % at 10 µM;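 active = readout at or below -70, meaning at least 70% loss of cells showing the perinucleolar compartment, a nuclear body marking cancer cells; inconclusive = readout between -30 and a set limit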
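Read-out is percentage of cells bearing a perinucleolar compartment, from automated 20x imaging of fixed, Hoechst-stained PC3M PTB-GFP cells. Cells were seeded 4 h, then exposed 16 h to compound (23 nl of library stock) in duplicate plates.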
A number is an active result; [ ] = another dose, or the depositor's remark. In the library only some 11% were active in any assay of this set; here they are far more common. Unless noted, calls come from the whole dose curve; as a rule, active = well fitted inhibition curve with a large enough effect (not every such curve was filed as active); inconclusive = small, poorly fitted or top-dose-only effect, or another doubt; inactive = no such curve, though single readings can be large or run the other way.

Cc1cccc(C(=O)NC(NC(=S)Nc2ccc(S(N)(=O)=O)cc2)C(Cl)(Cl)Cl)c1 (stereo unspecified) was read as ALDH1A1 inh inactive, HPGD inh inconclusive and PNC inhibitor inactive.
`CCc1nc(NCCCN2CCOCC2)c2oc3ccccc3c2n1` gave ALDH1A1 inh inactive, HPGD inh inactive and PNC inhibitor inactive.
CCOc1cc(C(=O)NC(=S)Nc2ccc(Cl)c(C(=O)O)c2)cc(OCC)c1OCC was read as ALDH1A1 inh 19µM.
`COc1cc(OC)c(-c2nn3c(C4CCCCC4)nnc3s2)cc1OC` gave ALDH1A1 inh inconclusive, HPGD inh inconclusive and PNC inhibitor inactive.
CNS(=O)(=O)c1cc(NC(C)=O)c(C)cc1C was read as ALDH1A1 inh inactive, HPGD inh inactive and PNC inhibitor inconclusive.
CCOC(=O)N1CCN(C(=S)Nc2cccc(C)c2)CC1 was read as ALDH1A1 inh inactive, HPGD inh inactive and PNC inhibitor inactive.
For O=S(=O)(c1ccc(S(=O)(=O)N2CCOCC2)cc1)N1CCCC1 the results were ALDH1A1 inh inactive.
Screening CCOC(=O)c1[nH]c2c(c1C)C(=O)CC(c1ccc(OCC)c(OC)c1)C2 (stereo unspecified) returned ALDH1A1 inh inactive, HPGD inh inactive and PNC inhibitor inactive.
Cc1ccc(C(=O)Oc2oc(-c3ccccc3)nc2C=Nc2ccc(N(C)C)cc2)cc1 was read as ALDH1A1 inh inconclusive, HPGD inh inactive and PNC inhibitor inconclusive.
For Cc1ccc2sc(=O)[nH]c2c1 the results were ALDH1A1 inh inactive.
Screening Cc1ccc(O)c(-c2cc(C(F)(F)F)[nH]n2)c1 returned ALDH1A1 inh inactive, HPGD inh 14µM and PNC inhibitor inactive.
`CCOc1cc(C(=S)N2CCCCC2)ccc1OS(=O)(=O)c1ccc(Cl)cc1` gave ALDH1A1 inh inactive, HPGD inh inactive and PNC inhibitor inactive.
CC1=C(C)C(=O)N(c2ccccn2)C1=O was read as ALDH1A1 inh inactive, HPGD inh inactive and PNC inhibitor inconclusive.
CCCN(CCC)S(=O)(=O)c1ccc2c(c1)CCCN2C(C)=O was read as ALDH1A1 inh 5µM, HPGD inh inactive and PNC inhibitor inactive.
Cc1ccc(N)c([N+](=O)[O-])c1 was read as ALDH1A1 inh inactive and HPGD inh inactive.
`CCCCCC(=O)NNC1=NCC(Cc2cccc(Cl)c2)S1` (stereo unspecified) gave ALDH1A1 inh inactive.
For Cc1ccc(-c2nnn(CC(=O)N(Cc3ccccc3F)C(C(=O)NC3CCCC3)c3ccncc3)n2)o1 (stereo unspecified) the results were ALDH1A1 inh inconclusive, HPGD inh inactive and PNC inhibitor inactive.
O=C(COC(=O)c1cnc(Cl)c(Cl)c1)NCc1cccs1 was read as ALDH1A1 inh 20µM.
Screening Fc1ccc(NC(=S)NCCc2ccccc2)c(F)c1F returned ALDH1A1 inh inconclusive, HPGD inh 25.1µM and PNC inhibitor inactive.
`O=C(NNc1cccc(Cl)n1)c1c(F)cccc1F` gave ALDH1A1 inh inactive.
`Cc1cc(NC(=O)CSc2nnc(-c3ccco3)n2Cc2ccco2)no1` gave ALDH1A1 inh inactive, HPGD inh inactive and PNC inhibitor inactive.
For COCCCN=C1NN=C(c2cc(C)n(-c3ccccc3)c2C)CS1 the results were ALDH1A1 inh 8.9µM, HPGD inh inactive and PNC inhibitor inconclusive.
Screening CCOc1ccc(-c2nnn(CC(=O)NCc3ccco3)n2)cc1OCC returned ALDH1A1 inh inactive, HPGD inh inactive and PNC inhibitor -100.
`Cn1c(=O)n(C)c2cc(NS(=O)(=O)c3ccc(Br)s3)ccc21` gave ALDH1A1 inh inactive.
Screening COC(=O)C/C=C\[C@@H](C)[C@@H](/C=N\O[C@@H](C)CN1CCCCc2nc(C)c(C)cc21)NS(=O)(=O)c1ccc(C)cc1 returned ALDH1A1 inh inactive[13.5 µM].
For CC1(C)Cc2c(sc3[nH]c(=S)n(Cc4ccco4)c(=O)c23)CO1 the results were ALDH1A1 inh 5µM, HPGD inh 22µM and PNC inhibitor inactive.
For CCC(=O)Nc1nc(C)c(C(=O)N2CCCCC2)s1 the results were ALDH1A1 inh inconclusive, HPGD inh 8.91µM and PNC inhibitor inactive.
Screening CC(C)NC(=O)CSCc1c(Cl)cccc1Cl returned ALDH1A1 inh inconclusive, HPGD inh 14µM and PNC inhibitor inactive.
`CCN(CC)C(=O)COc1ccc(-c2nnc(Nc3ccc(OC)c(C(=O)NC)c3)c3ccccc23)cc1` gave ALDH1A1 inh 25.1µM.
Screening COc1ccccc1NS(=O)(=O)c1cc(NC(=O)CNC(=O)c2cc(C)cc(C)c2)ccc1C returned ALDH1A1 inh inactive, HPGD inh inactive and PNC inhibitor inactive.
Screening Cc1ccc(NC(=O)c2cc(C(C)(C)C)nn2Cc2ccccc2)cc1 returned ALDH1A1 inh inactive.
For Cc1cc(-c2c(C)[nH]n(-c3ccc(Cl)cc3)c2=O)n(-c2ccccc2)n1 the results were ALDH1A1 inh inactive, HPGD inh inactive and PNC inhibitor inconclusive.
For CCOc1ccc(NC(=NCc2ccc3c(c2)OCO3)SC2CC(=O)N(c3ccccc3)C2=O)cc1 (stereo unspecified) the results were ALDH1A1 inh inactive, HPGD inh inactive and PNC inhibitor -100.0.
Screening O=C(c1cc2ccccc2o1)N1CCN=C1SCc1cccnc1 returned ALDH1A1 inh inactive, HPGD inh inactive and PNC inhibitor inactive.
For Cc1cccc(C(=O)NC(=S)Nc2ccc(N3CCOCC3)cc2)c1 the results were ALDH1A1 inh inconclusive, HPGD inh inactive and PNC inhibitor inactive.
For COc1nc(Cl)cn(-c2ccc(C)cc2)c1=O the results were ALDH1A1 inh inconclusive, HPGD inh inactive and PNC inhibitor inactive.
For COc1ccccc1CN1CC2(CCN(S(C)(=O)=O)CC2)C1 the results were ALDH1A1 inh inactive and HPGD inh inactive.
`Cc1ccc2occ(CN3CCN(Cc4ccccc4)CC3)c(=O)c2c1` gave ALDH1A1 inh inconclusive, HPGD inh inactive and PNC inhibitor inactive.
Cc1cccc(C)c1-n1c(SCC(=O)NCc2ccco2)nc2ccccc2c1=O was read as ALDH1A1 inh inactive, HPGD inh inactive and PNC inhibitor inactive.
`COC(=O)N/N=C(\C)c1ccccc1Br` gave ALDH1A1 inh inactive, HPGD inh inactive and PNC inhibitor inactive.
Cc1ccc(SCCCCN2CCNCC2)cc1 was read as ALDH1A1 inh inconclusive, HPGD inh inactive and PNC inhibitor inactive.
CCCCCCC(=O)N/N=C(\C)Cc1ccccc1 was read as ALDH1A1 inh inactive, HPGD inh inactive and PNC inhibitor inactive.
COc1cc2c3c(c1)C1(C(=O)N3C(C)(C)C=C2C)C(C#N)=C(N)Oc2cc(C)oc(=O)c21 (stereo unspecified) was read as ALDH1A1 inh 4µM, HPGD inh inactive and PNC inhibitor inactive.
Cc1ccc2[nH]c(=O)c(CN(CCc3ccccc3)Cc3nnnn3CC3CCCO3)cc2c1 (stereo unspecified) was read as ALDH1A1 inh 22µM, HPGD inh inactive and PNC inhibitor inactive.
O=C(CNC(=S)NC(=O)c1ccc(Br)o1)c1ccccc1 was read as ALDH1A1 inh inactive, HPGD inh inactive and PNC inhibitor inactive.
Screening CCOC(=O)C(Oc1ccc(=O)n(-c2ccccc2)n1)C(C)=O (stereo unspecified) returned ALDH1A1 inh 17.8µM, HPGD inh inactive and PNC inhibitor inactive.
